Assay [1] can be described thus: NCI Yeast Anticancer Drug Screen. Data for the rad50 strain (AID 155).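 Further: 0% = growth of vehicle-only cultures of the same strain.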 Particulars: S. cerevisiae rad50 strain growth inhibition; at 50.0 µM; stronger effect = higher value. The method, boiled down:
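Genetically altered yeast (DNA repair pathway); compound treatment; growth inhibition vs vehicle ctrl.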

Assay [2] is described as follows: NCI Yeast Anticancer Drug Screen. Data for the mec2-1 strain (AID 157). Particulars: S. cerevisiae mec2-1 strain, at 50.0 µM, stronger effect = higher value. The method, boiled down: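 Each compound was tested on mec2-1 yeast, a strain altered in DNA damage repair or cell cycle control. Growth inhibition is reported relative to vehicle.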
Assay [3] can be described thus: NCI Yeast Anticancer Drug Screen. Data for the sgs1 mgt1 strain (AID 161).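 Further: 0% = growth of cultures given vehicle only.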 Particulars: S. cerevisiae sgs1 mgt1 strain, at 50.0 µM, stronger effect = higher value. In short, it runs like this: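 Read-out: growth inhibition vs vehicle controls. Cells: mutant yeast strain deficient in DNA damage repair.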
The nature of assay [4]: NCI Yeast Anticancer Drug Screen. Data for the cln2 rad14 strain (AID 165).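 Further: 0% = growth equal to vehicle treated cultures.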 Particulars: S. cerevisiae cln2 rad14 strain, at 50.0 µM, stronger effect = higher value. In short, it runs like this:
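Test compounds were added to cln2 rad14 yeast cultures; inhibition of growth was then determined by comparison with vehicle treatment.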

The nature of assay [5]: NCI Yeast Anticancer Drug Screen. Data for the bub3 strain (AID 167). Particulars: S. cerevisiae bub3 mutant strain, at 50.0 µM, stronger effect = higher value. The method, boiled down:
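Yeast carrying a defined mutation is treated with each compound, and growth is compared with that of vehicle-exposed cells to give inhibition.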

A short description of assay [6]: NCI Yeast Anticancer Drug Screen. Data for the mlh1 rad18 strain (AID 175). Particulars: S. cerevisiae mlh1 rad18 strain growth inhibition; at 50.0 µM; stronger effect = higher value. In short, it runs like this:
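Inhibition values reflect reduced growth of mutant yeast versus vehicle-treated controls following compound exposure; the mutations affect DNA damage repair.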

About 79,000 compounds went through this panel and 15% of them were active in at least one assay; those are over-represented in the sample as a whole. Unmarked numbers belong to inactive results. Calls of active or inactive are those of the source. No stated cut-off is given here; in the data, active means growth inhibition above about 70%; inactive means the rest. Where a SMILES comes first, the peptide text is derived from it.

Consider `C[N+](C)(C)C(C1=CCCC1=O)c1ccccc1` (stereo not given), for which the growth inhibition was 50% in assay [1]; 43.3% in assay [2]; 3.7% in assay [3]; 26.9% in assay [4]; 30.3% in assay [5]; 43.6% in assay [6].
`N#CCCc1c(O)ccc2ccccc12`: the growth inhibition is 38.6% in assay [1]; 0.6% in assay [2]; 10.1% in assay [3]; -59.9% in assay [4]; 10.5% in assay [5]; 11.6% in assay [6].
For `CCO/C(Cc1ccc(Cl)cc1)=N/NC(N)=S`, the growth inhibition was 39.6% in assay [1]; 2% in assay [2]; 24.9% in assay [3]; 24.1% in assay [4]; 21.2% in assay [5]; -15.5% in assay [6].
As for `O=C1CCc2nc(=O)c3c4ccccc4ccc3n21`, the growth inhibition is 3.95% in assay [1]; 1.55% in assay [2]; -5.35% in assay [3]; -36.5% in assay [4]; -3.95% in assay [5]; -0.2% in assay [6].
Consider `COc1ccc(CCCCl)c(C2=NCCc3cc(OC)c(OC)cc32)c1`, for which the growth inhibition in assay [1] was 19.6%; in assay [2], 2.4%; in assay [3], -37.8%; in assay [4], -6.1%; in assay [5] it was -37.8%; in assay [6] it was 0.9%.
As for `NC(=O)c1cc[n+](-c2ccc([N+](=O)[O-])cc2[N+](=O)[O-])cc1`, the growth inhibition in assay [1] was 19.2%; in assay [2], 0.45%; in assay [3] it was 27.2%; in assay [4], 34.6%; in assay [5] it was 19.2%; in assay [6], 56.5%.
As to `CC1C(c2ccccc2O)c2cc3c(cc2OC1N1CCOCC1)OCO3` (stereo not given), the growth inhibition in assay [1] is -24.9%; in assay [2], -13.6%; in assay [3] it was 7.45%; in assay [4] it was -5.75%; in assay [5], -18.2%; in assay [6] it was -29.1%.
Take `COc1cccc(/C=N/O)c1OC`: the growth inhibition in assay [1] is 6.75%; in assay [2], 4.25%; in assay [3], 2.6%; in assay [4] it was 8.55%; in assay [5], -1.85%; in assay [6], 2%.
As for `CC(C)CC(NC(=O)CCCCCl)C(=O)O` (stereo not given), the growth inhibition in assay [1] was -1.85%; in assay [2], -4.65%; in assay [3], 0.25%; in assay [4] it was 2.75%; in assay [5], -3.4%; in assay [6], 6.05%.
For `CN(Cc1cnc2nc(N)nc(N)c2n1)c1ccc(C(=O)NC(CCC(=O)OC(C)(C)C)C(=O)O)cc1` (stereo not given), the growth inhibition in assay [1] was 13.7%; in assay [2], 32.4%; in assay [3] it was 4.5%; in assay [4], -20.1%; in assay [5], -2.55%; in assay [6], -1.2%.
As to `NC(=S)N/N=C/c1cc(=O)c2cc(Cl)ccc2o1`, the growth inhibition in assay [1] is -0.05%; in assay [2], 11.8%; in assay [3], 42.3%; in assay [4] it was 45.8%; in assay [5], 7.95%; in assay [6], 55%.
In the case of `NC(=O)N/N=C1/C=C2CCCCC2CC1` (stereo not given), the growth inhibition in assay [1] was 6.8%; in assay [2] it was 0.35%; in assay [3], -1%; in assay [4], 10.8%; in assay [5], -16.4%; in assay [6] it was 10.2%.
With `CC1NC(C)SC(C)S1` (stereo not given), the growth inhibition in assay [1] was -9.15%; in assay [2], -23.6%; in assay [3] it was 0.15%; in assay [4], -16.1%; in assay [5], -0.7%; in assay [6], 36.8%.
Consider `CCN(CC)C(=O)Oc1cc(C(=O)N(CC)CC)c(OC(=O)N(CC)CC)cc1C(=O)N(CC)CC`, for which the growth inhibition is 5.1% in assay [1]; 8.15% in assay [2]; -1.6% in assay [3]; -1.4% in assay [4]; 1% in assay [5]; 30.1% in assay [6].
Regarding `O=C1C(CO)=C[C@H](O)[C@H]2O[C@@H]12`, the growth inhibition is -4.3% in assay [1]; 0.3% in assay [2]; -9.45% in assay [3]; 7.85% in assay [4]; 8.65% in assay [5]; -29.4% in assay [6].
Consider `CCN(CC)CCOc1cccc(Oc2ccccc2)c1`, for which the growth inhibition was 74% (active) in assay [1]; 62.7% in assay [2]; 72.8% (active) in assay [3]; 68.2% in assay [4]; 53% in assay [5]; 84% (active) in assay [6].
As for `CC1=NN(C(=O)CC(=O)Nc2cccc(C)c2)C(=O)C1N=Nc1ccc(C(=O)O)cc1` (stereo not given), the growth inhibition in assay [1] was -33.9%; in assay [2] it was 5.95%; in assay [3] it was 12.6%; in assay [4], -11.7%; in assay [5], -2.7%; in assay [6] it was 25.9%.
`CCC(C)C(N)C(=O)N1CCCC1C(=O)O` (stereo not drawn) (H-Ile-Pro-OH; configuration not given here): the growth inhibition in assay [1] was -23.1%; in assay [2] it was -4.65%; in assay [3], -1.15%; in assay [4], -25.9%; in assay [5] it was -2.45%; in assay [6], -3.15%.
Regarding `CCOC(=O)C(C(=O)OCC)=c1sc(=C(C(=O)OCC)C(=O)OCC)s1`, the growth inhibition in assay [1] is 20.2%; in assay [2], 7.8%; in assay [3], 17.1%; in assay [4], 5.05%; in assay [5], -2.5%; in assay [6] it was 9.3%.
As for `Cc1ccc(S(=O)(=O)OCC2OCOC2C2OCOC2CI)cc1` (stereo not given), the growth inhibition is 12.2% in assay [1]; 3% in assay [2]; 2.6% in assay [3]; -9.9% in assay [4]; 10.1% in assay [5]; 13.2% in assay [6].

For the origin of these results see PubChem BioAssay (NCI).
